Assay results reported in the antibiotic and cytotoxicity screens of Wong et al. (2023).
The whole screen tested about 39,000 compounds, of which about 3,300 (8.5%) were called active. Shown is part of a subset that was picked to be rich in actives.

Tested on: HepG2
Assay: cytotoxicity call (relative viability < 0.9)
Details: 10 µM

Compound | cytotoxicity call
C[C@H]1CN([C@@H](C)CO)C(=O)c2cc(NC(=O)Nc3ccccc3)ccc2O[C@@H]1CN(C)Cc1ccc(Cl)c(Cl)c1 | inactive
COc1ccc([Si](C)(C)[C@@H]2[C@@H](CCn3cc([C@H](O)c4ccccc4)nn3)O[C@]3(C(=O)N(C)c4c(Br)cc(C)cc43)[C@H]2C)cc1 | inactive
C[C@@H]1CN([C@H](C)CO)S(=O)(=O)c2ccc(C#CC3CC3)cc2O[C@H]1CN(C)Cc1ccc(F)cc1 | active
C[C@@H]1CCCCO[C@@H](CN(C)Cc2ccncc2)[C@@H](C)CN([C@H](C)CO)C(=O)c2cc(NC(=O)Nc3ccc(C(F)(F)F)cc3)ccc2O1 | active
C[C@@H]1CN([C@@H](C)CO)C(=O)Cc2cc(NC(=O)Nc3cccc4ccccc34)ccc2O[C@@H]1CN(C)S(=O)(=O)c1cccs1 | active
Cc1ccc(S(=O)(=O)N(C)C[C@@H]2Oc3ccc(NC(=O)C4CC4)cc3CC(=O)N([C@@H](C)CO)C[C@H]2C)cc1 | inactive
C[C@H](CO)N1C[C@H](C)[C@@H](CN(C)CC2CCCCC2)Oc2c(NC(=O)CCCCCC(=O)Nc3ccccc3N)cccc2C1=O | inactive
C[C@@H]1CCCCO[C@H](CN(C)C(=O)Nc2ccc(F)cc2)[C@H](C)CN([C@@H](C)CO)C(=O)c2cc(NC(=O)c3ccncc3)ccc2O1 | inactive
CCCCCCO[C@H](C)c1c(c/2[nH]c1/C=C/1\N=C(/C=C/3\NC4=C(CC(=O)C4=C3C)C3=N/C(=C2)[C@@H](C)[C@@H]3CCC(=O)O)C(=C1C)CC)C | active
C[C@H]1CN([C@@H](C)CO)C(=O)c2cc(NS(=O)(=O)c3ccc(Cl)cc3)ccc2O[C@@H]1CN(C)S(C)(=O)=O | inactive
C=CCC[C@@H](Cc1ccc(F)cc1)C(=O)OC[C@@H](NC(=O)[C@@H](CC=C)CC(=O)N(CCO)Cc1ccccc1)C(C)(C)C | inactive
CC(C)CC#Cc1ccc2c(c1)O[C@H](CN(C)C(=O)c1ccncc1)[C@H](C)CN([C@H](C)CO)S2(=O)=O | inactive
C[C@@H]1CCCCO[C@H](CN(C)S(=O)(=O)c2cccs2)[C@H](C)CN([C@@H](C)CO)C(=O)c2cc(NC(=O)CCC(F)(F)F)ccc2O1 | inactive
CS(=O)(=O)Nc1ccc2c(c1)[C@@H]1C[C@H](CC(=O)NCC3CC3)O[C@@H](CO)[C@@H]1O2 | inactive
Cc1noc(C)c1S(=O)(=O)N(C)C[C@H]1OCCCC[C@H](C)Oc2ccc(NC(=O)Nc3ccc(C(F)(F)F)cc3)cc2C(=O)N([C@H](C)CO)C[C@H]1C | inactive
Cc1noc(C)c1NC(=O)N(C)C[C@@H]1Oc2ccc(NC(=O)Cn3cnnn3)cc2CC(=O)N([C@H](C)CO)C[C@@H]1C | inactive
C[C@@H]1CN([C@@H](C)CO)C(=O)c2cccc(NC(=O)CCCCCC(=O)Nc3ccccc3N)c2O[C@@H]1CN(C)Cc1ccc(-c2ccccc2)cc1 | inactive
COc1ccc(NC(=O)Nc2ccc3c(c2)C(=O)N([C@@H](C)CO)C[C@H](C)[C@@H](CN(C)C(=O)Nc2c(C)noc2C)OCCCC[C@H](C)O3)cc1 | inactive
Cc1ccc(S(=O)(=O)N(C)C[C@@H]2Oc3ncc(C#CCC(C)C)cc3C(=O)N([C@@H](C)CO)C[C@H]2C)cc1 | active
COC(=O)C=CC(=O)OC | active
C[C@@H]1CN([C@H](C)CO)C(=O)c2cc(NC(=O)NC3CCCCC3)ccc2O[C@@H](C)CCCCO[C@H]1CN(C)Cc1ccccc1 | inactive
C[C@@H]1CN([C@H](C)CO)C(=O)c2cc(NC(=O)CCCN(C)C)ccc2O[C@@H]1CN(C)S(=O)(=O)c1ccccc1 | inactive
C[C@@H]1CN([C@H](C)CO)C(=O)c2cc(NC(=O)Nc3ccc(C(F)(F)F)cc3)ccc2O[C@H]1CN(C)Cc1ccc2c(c1)OCO2 | inactive

Compound | cytotoxicity call
O=C(CCCCC(=O)N/N=C/[C@H](O)[C@@H](O)[C@H](O)[C@H](O)CO)NO | inactive
C[C@@H]1CCCCO[C@@H](CN(C)Cc2ccc(C(=O)Nc3ccccc3N)cc2)[C@@H](C)CN([C@H](C)CO)C(=O)c2cc(NC(=O)c3ccncc3)ccc2O1 | inactive
COc1ccc(CN(C)C[C@@H]2OCCCC[C@H](C)Oc3ccc(NC(=O)Nc4cccc5ccccc45)cc3C(=O)N([C@@H](C)CO)C[C@@H]2C)cc1 | inactive
O=C(C[C@H]1CC[C@@H]2[C@H](COC[C@@H](O)CN2S(=O)(=O)c2ccc(Cl)cc2)O1)NCCN1CCCC1 | inactive
C[C@@H]1CCCCO[C@@H](CN(C)C(=O)Nc2ccc3c(c2)OCO3)[C@H](C)CN([C@@H](C)CO)C(=O)c2cc(NS(=O)(=O)c3ccc(F)cc3)ccc2O1 | inactive
O=c1cc(-c2ccccc2)oc2c(O)c(O)ccc12 | active
C[C@@H]1CN([C@@H](C)CO)C(=O)c2cc(C#Cc3cccnc3)cnc2O[C@@H]1CN(C)Cc1ccc(F)cc1 | inactive
C[C@@H]1CN([C@H](C)CO)C(=O)c2cccc(NS(=O)(=O)c3cn(C)cn3)c2O[C@H]1CN(C)Cc1ccc(C(=O)O)cc1 | inactive
C[C@H](CO)N1C[C@H](C)[C@@H](CN(C)S(=O)(=O)c2cn(C)cn2)Oc2c(NC(=O)CCCN(C)C)cccc2C1=O | inactive
NC(=O)c1ncn([C@H]2O[C@@H](COP(=O)(O)O)[C@@H](O)[C@@H]2O)c1N | inactive
C[C@H](CO)N1C[C@H](C)[C@@H](CN(C)Cc2ccc(Cl)c(Cl)c2)OCCCC[C@H](C)Oc2ccc(NS(=O)(=O)c3ccc(F)cc3)cc2C1=O | inactive
CC(C)CS(=O)(=O)N1C[C@H]2C[C@H](C(=O)N3CCOCC3)[C@@H](C1)O2 | inactive
Nc1oncc1-c1ccc(Cl)cc1 | inactive
C[C@H](CO)N1C[C@H](C)[C@@H](CN(C)Cc2ccc(Oc3ccccc3)cc2)Oc2ccc(NC(=O)NC3CCCCC3)cc2CC1=O | inactive
COC(=O)c1cnn2c(=O)cc(C)[nH]c12 | inactive
Cc1noc(C)c1S(=O)(=O)Nc1ccc2c(c1)CC(=O)N([C@H](C)CO)C[C@@H](C)[C@@H](CN(C)S(C)(=O)=O)O2 | inactive
CO[C@H]1CN(C)C(=O)c2cc(NC(=O)Nc3cccc(Cl)c3)ccc2OC[C@@H](C)N(C(=O)Nc2c(C)noc2C)C[C@@H]1C | inactive
C[C@@H]1CCCCO[C@@H](CN(C)S(=O)(=O)c2ccc(Cl)cc2)[C@@H](C)CN([C@@H](C)CO)C(=O)c2cc(NC(=O)Nc3ccc(C(F)(F)F)cc3)ccc2O1 | inactive
C[C@@H]1CCCCO[C@H](CN(C)S(=O)(=O)c2cccs2)[C@H](C)CN([C@H](C)CO)C(=O)c2cc(NC(=O)Nc3ccc(F)cc3)ccc2O1 | active
C[C@@H]1CN([C@@H](C)CO[Si](C)(C)C(C)(C)C)C(=O)c2cc(NC(=O)Nc3ccccc3)ccc2O[C@@H](C)CCCCO[C@H]1CN(C)S(=O)(=O)c1ccc(F)cc1 | active
C[C@@H]1CN([C@H](C)CO)C(=O)c2cc(NC(=O)CCCN(C)C)ccc2O[C@@H](C)CCCCO[C@H]1CN(C)S(=O)(=O)c1cn(C)cn1 | inactive
CC(=O)N1CCC(C(=O)N2CCC(n3cc(C(C)(C)N)nn3)CC2)CC1 | inactive
COc1ccc([C@H]2CNCCN2)cc1 | inactive
